The record followed here is PubChem BioAssay (NCATS).

The source made the active and inactive calls. Calls come from the whole dose curve; as a rule, active = well fitted curve in the direction sought with a large enough effect; inconclusive = small, poorly fitted or top-dose-only effect, or another doubt; inactive = no such curve, though single readings can be large or run the other way.

Hexokinase-4 (Homo sapiens) + Glucokinase regulatory protein (Homo sapiens), sequence (P35557 whole entry, looked up): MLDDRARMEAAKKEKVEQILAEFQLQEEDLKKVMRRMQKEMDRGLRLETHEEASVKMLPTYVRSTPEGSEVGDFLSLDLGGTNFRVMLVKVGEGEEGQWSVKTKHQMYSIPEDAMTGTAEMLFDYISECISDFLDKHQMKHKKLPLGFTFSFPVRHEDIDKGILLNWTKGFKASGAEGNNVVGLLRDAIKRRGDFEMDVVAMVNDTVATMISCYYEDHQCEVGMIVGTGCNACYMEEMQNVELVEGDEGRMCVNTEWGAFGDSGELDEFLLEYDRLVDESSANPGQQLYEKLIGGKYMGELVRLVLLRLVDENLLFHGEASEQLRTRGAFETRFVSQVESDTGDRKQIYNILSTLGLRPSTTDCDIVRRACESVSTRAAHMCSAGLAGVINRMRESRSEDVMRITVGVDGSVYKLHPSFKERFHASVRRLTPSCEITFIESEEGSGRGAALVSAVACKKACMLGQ
Hexokinase-4 (Homo sapiens) + Glucokinase regulatory protein (Homo sapiens), sequence (Q14397 whole entry, looked up): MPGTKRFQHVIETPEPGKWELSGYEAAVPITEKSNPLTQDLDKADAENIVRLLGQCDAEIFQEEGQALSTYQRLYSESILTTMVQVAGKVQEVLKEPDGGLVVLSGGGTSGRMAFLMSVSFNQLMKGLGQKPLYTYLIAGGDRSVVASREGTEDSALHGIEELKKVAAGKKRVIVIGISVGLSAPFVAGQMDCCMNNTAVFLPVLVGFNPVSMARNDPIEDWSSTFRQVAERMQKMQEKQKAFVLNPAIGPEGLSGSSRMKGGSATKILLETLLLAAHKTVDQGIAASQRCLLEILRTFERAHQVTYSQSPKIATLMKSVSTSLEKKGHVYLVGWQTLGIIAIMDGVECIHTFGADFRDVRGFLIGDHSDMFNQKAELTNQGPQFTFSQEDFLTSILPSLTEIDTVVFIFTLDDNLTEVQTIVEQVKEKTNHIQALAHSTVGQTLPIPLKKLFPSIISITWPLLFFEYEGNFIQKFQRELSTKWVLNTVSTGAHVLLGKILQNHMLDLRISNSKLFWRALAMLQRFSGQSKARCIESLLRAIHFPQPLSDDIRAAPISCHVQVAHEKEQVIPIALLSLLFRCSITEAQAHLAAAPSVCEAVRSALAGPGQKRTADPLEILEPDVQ

The target in the test is Hexokinase-4 (Homo sapiens) + Glucokinase regulatory protein (Homo sapiens) (UniProt P35557+Q14397). Kind of test: qHTS assay for inhibitors of recombinant human GCK-GKRP interaction: Diaphorase-coupled assay (AID 743205). Conditions: G6PDH/diaphorase resorufin fluorescence; series mostly up to 57.5 µM; activity change, positive = activation: at the top concentration. From the text:
Glucokinase (GCK) is a glucose sensor in hepatocytes and pancreatic beta-cells. Hepatic GCK is regulated by glucokinase regulatory protein (GKRP), which is predominantly localized to the liver. GKRP binds to GCK inhibiting its activity in the fasting state while in the presence of glucose the GKRP is displaced. There is an additional layer of regulation by fructose 1-phosphate and fructose 6-phosphate, which inhibit and enhance the GCK-GKRP interaction, respectively. GCK plays a role in glucose homeostasis and there is an interest in the development of strategies to activate GCK to lower blood glucose levels in type 2 diabetes. To date the majority of effort has focused on direct activation of GCK and the assays developed herein look to activate GCK by inhibiting its binding to GKRP. A compound that inhibits the interaction of GCK with GKRP could be important for the treatment of diabetes and can also be used as a tool compound to further elucidate GCK-GKRP biology. To that end, we have developed a sensitive HTS biochemical assay where in GCK activity is coupled to G6PDH and Diaphorase to interrogate the GCK-GKRP interaction. This assay was screened against a small compound library to look for modulators of activity.
2 uL of substrate (columns 1-48) are dispensed into Greiner, black solid-bottom 1536-well assay plates. Compounds (23 nL) are then transferred via Kalypsys pin tool equipped with 1536-pin array (10 nL slotted pins, V&P Scientific, San Diego, CA). The library compounds are in columns 5-48 and columns 1-4 serve as controls with DMSO in columns 1 and 3 and 26 mM 1:1.5 fold serial of gluckokinase activator (GKA-EMD) in column 2 and 26 mM of the glucokinase activator (GKA-EMD) in column 4. Following addition of compound and a 20 minute incubation, 1 uL of enzyme mix (GST-GCK, FLAG-GKRP and diaphorase) is added to columns 1, 2, 4-48 and 1 uL of no enzyme mix (FLAG-GKRP and diaphorase) is added to column 3 and the fluorescent product resorufin generated from resazurin was monitored on a Viewlux (PerkinElmer, Shelton, CT, USA) with excitation at 525 nm and emission at 590 nm in kinetic mode where the plate was read every minute for 30 minutes. The final concentration of reagents in the reaction are 25 mM Hepes pH 7.6, 25 mM KCl, 2 mM MgCl2, 1.4 mM 2-mercaptoethanol, 0.025% BSA, 0.01% Tween-20, 0.15 mM NADP+, 5 mM glucose, 0.4 mM ATP, 4 U/ml G6PDH, 0.1 mM resazurin, 10 nM GST-GCK, 10 nM FLAG-GKRP, diaphorase (0.1 mg/mL). Data are normalized to DMSO-treated control columns with (maximum signal) and without (minimum signal) enzyme.
A general note: Quantitative high-throughput screening tests each substance at several concentrations.
`O=c1[nH]c2ccccc2n1C1CCN(CCCC(c2ccc(F)cc2)c2ccc(F)cc2)CC1`: the “activity change, positive = activation” value was -4.61% (inactive). For the molecule `Cc1cccc(C)c1NC1=NCCCS1`, the “activity change, positive = activation” value is -2.53% (inactive). As for `Cc1cccc(C)c1NC(=O)CN1CCCC1=O`, the “activity change, positive = activation” value was -2.46% (inactive). For the molecule `CCCN1CCC[C@@H]2Cc3[nH]ncc3C[C@H]21`, the result was inactive. `CC(C)=CCOc1c2occc2cc2ccc(=O)oc12`: the “activity change, positive = activation” value is -32.5% (inactive). On the same count and under the same terms, the value for `CNCC(O)c1ccc(O)cc1` (stereo not given) was -2.58% (inactive); that for `O=c1[nH]c2ccccc2n1CCCN1CCC(n2c(=O)[nH]c3cc(Cl)ccc32)CC1` was -1.96% (inactive); that for `Cc1ccc(S(=O)(=O)N[C@@H](CCCCN)C(=O)CCl)cc1` was -20.7% (inactive). Still for that read-out and setting: the value for `NCC(CC(=O)O)c1ccc(Cl)cc1` (stereo not given) was -4.39% (inactive). For `CC(O)(CS(=O)(=O)c1ccc(F)cc1)C(=O)Nc1ccc(C#N)c(C(F)(F)F)c1` (stereo not given), the “activity change, positive = activation” value is -4.33% (inactive). Regarding `CCC1(C2=NCCN2)Cc2ccccc2O1` (stereo not given), the “activity change, positive = activation” value is -7.1% (inactive). For the molecule `CN1C[C@H](CNC(=O)OCc2ccccc2)C[C@@H]2c3cccc4c3c(cn4C)C[C@H]21`, the “activity change, positive = activation” value was -18.8% (inactive). Same read-out and setting: the value for `CC[C@@H](CO)NC(=O)[C@@H]1C=C2c3cccc4[nH]cc(c34)C[C@H]2N(C)C1` was -30.6% (inactive); that for `CCCC(C)(COC(N)=O)COC(=O)NC(C)C` (stereo not given) was -0.223% (inactive).

For the molecule `c1ccc(C2CC2)c(OCC2=NCCN2)c1`, the “activity change, positive = activation” value was 0.173% (inactive). For `C[C@@H]1O[C@@H](O[C@H]2C[C@@H](O)[C@]3(CO)[C@H]4[C@H](O)C[C@]5(C)[C@@H](C6=CC(=O)OC6)CC[C@]5(O)[C@@H]4CC[C@]3(O)C2)[C@H](O)[C@H](O)[C@H]1O`, the “activity change, positive = activation” value is -2.24% (inactive). `NCC(O)c1ccc(O)cc1` (stereo not given): the “activity change, positive = activation” value is -1.3% (inactive).

As for `Cc1ncc(CNC(=O)N(CCCl)N=O)c(N)n1`, the “activity change, positive = activation” value is -2.6% (inactive). Take `COC[C@H]1OC(=O)c2coc3c2[C@@]1(C)C1=C(C3=O)C2CCC(=O)[C@@]2(C)C[C@H]1OC(C)=O` (stereo not given in full): the “activity change, positive = activation” value was -35.1% (inactive). Same read-out and setting: with `CCCN1CCC[C@@H]2Cc3nc(N)ncc3C[C@H]21` the figure was -11.5% (inactive). Regarding `C=C(C)[C@H]1Cc2c(ccc3c2O[C@@H]2COc4cc(OC)c(OC)cc4[C@@H]2C3=O)O1`, the “activity change, positive = activation” value was -20.9% (inactive). On the same count and under the same terms, the value for `NCC1(CC(=O)O)CCCCC1` was -1.74% (inactive). As to `O=C1NCN(c2ccccc2)C12CCN(CC1COc3ccccc3O1)CC2` (stereo not given), the “activity change, positive = activation” value is -5.79% (inactive). The same measure, in the same setting: with `CC(CCc1ccccc1)NC(C)C(O)c1ccc(O)cc1` (stereo not given) the figure was -2.02% (inactive). On to `COc1ccccc1N1CCNCC1`, for which the “activity change, positive = activation” value is -4.58% (inactive). Consider `CC(=O)[C@H]1CC[C@H]2[C@@H]3CC[C@H]4C[C@](C)(O)CC[C@]4(C)[C@H]3CC[C@]12C`, for which the “activity change, positive = activation” value was -3.58% (inactive).

As for `COc1ccc(C(CN(C)C)C2(O)CCCCC2)cc1` (stereo not given), the “activity change, positive = activation” value was -1.39% (inactive). Same read-out and setting: the value for `Fc1ccc(C(OCCN2CCN(CCCc3ccccc3)CC2)c2ccc(F)cc2)cc1` was -1.01% (inactive). With `CC(=O)[C@H]1CC[C@H]2[C@@H]3CC[C@H]4C[C@H](O)CC[C@]4(C)[C@H]3C(=O)C[C@]12C`, the “activity change, positive = activation” value was -3.91% (inactive).

On to `N#CC(C#N)=Cc1ccc(O)c(O)c1`, for which the “activity change, positive = activation” value was -21.2% (inactive). As for `COc1ccc(Cc2nccc3cc(OC)c(OC)cc23)cc1OC`, the “activity change, positive = activation” value is -28.3% (inactive). Consider `NN=C(N)N`, for which the result was inactive. Consider `C[C@]12CCC(=O)C(O)=C1CC[C@@H]1[C@@H]2CC[C@]2(C)C(=O)CC[C@@H]12`, for which the “activity change, positive = activation” value was -1.17% (inactive). The same measure, in the same setting: with `c1ccc2c(c1)OCC(C1=NCCN1)O2` (stereo not given) the figure was -1.32% (inactive); with `Nc1ccncc1`, -0.767% (inactive).
